Sampled rows, rich in hits. Any-hit rate of the full collection: about 11%.
BAZ2B block = qHTS Assay for Inhibitors of BAZ2B; AID 504333, 2011; actives 4.4% (n = 360,000); Potency, µM (top dose mostly 114 µM), for inactives: top-dose activity change, negative = inhibition, actives largely listed as inhibitors; Bromodomain adjacent to zinc finger domain protein 2B (Homo sapiens), Q9UIF8; AlphaScreen BAZ2B-H3K14Ac peptide displacement; further: potency means the concentration at half of the fitted maximal effect; on the % scale 0 is the no-effect control and ±100 the full control effect; nearly all actives have a fitted effect of over 60% in size
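In this displacement format the biotinylated H3(5-23) peptide acetylated at Lys14 serves as ligand at 50 nM, with BAZ2B at 50 nM in PBS pH 7.4 containing 0.01% Tween-20. Donor and acceptor beads are 10 ug/mL final.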
L3MBTL1 inh = qHTS Assay for the Inhibitors of L3MBTL1 | Lethal(3)malignant brain tumor-like protein 1 (Homo sapiens), Q9Y468 | AlphaScreen L3MBTL1–H3K9me1 peptide binding | Potency, µM (doses to about 57.1 µM), for the others: at the highest dose activity, negative = inhibition, most hits filed as inhibitors | actives 0.66% (n = 230,000); further: potency means the concentration at half of the fitted maximal effect; on the % scale 0 is the no-effect control and ±100 the full control effect; nearly all actives have a fitted effect of over 60% in size
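Displacement of a biotinylated histone H3(1-15) peptide monomethylated at Lys9 (75 nM) from L3MBTL1 (50 nM) was measured by AlphaScreen after a 30 min room-temperature compound incubation; cefsulodin titration served as intraplate control.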
PI5P4K alpha inh = qHTS for Inhibitors of phosphatidylinositol 5-phosphate 4-kinase (PI5P4K); Phosphatidylinositol 5-phosphate 4-kinase type-2 alpha (Homo sapiens), P48426; PI5P4Kalpha enzyme, ADP-Glo luminescence, 60 min; hits give low values; max response, %; actives 1.2% (n = 330,000); AID 652105, 2013; active means max response of -50% or lower; inconclusive means between -30% and -50%; inactive means -30% or higher; further: value at the top dose of about 77 µM; on the % scale 0 is the no-effect control and ±100 the full control effect
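ADP-Glo luminescence end-point read after a 60 min room-temperature kinase reaction of PI5P4Kalpha plus substrate, initiated with ATP at 5 microM final. Buffer: 0.038 M HEPES pH 7.4, EGTA, 0.1% CHAPS, 5% DMSO.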
JMJD2A Tudor = qHTS Assay for Inhibitors of JMJD2A-Tudor Domain; Lysine-specific demethylase 4A (Homo sapiens), O75164; AlphaScreen JMJD2A-Tudor / H3K4me3 peptide binding; Potency, µM (titrated, usually from 114 µM), for inactives: at the highest dose activity change, negative = inhibition, most hits filed as inhibitors; actives 4.4% (n = 390,000); AID 504339, 2011; further: potency means the concentration at half of the fitted maximal effect; on the % scale 0 is the no-effect control and ±100 the full control effect; nearly all actives have a fitted effect of over 50% in size
G9a block = qHTS Assay for Inhibitors of Histone Lysine Methyltransferase G9a. Histone-lysine N-methyltransferase EHMT2 (Homo sapiens), Q96KQ7. G9a H3K9 monomethylation, AlphaScreen, 2 h. Potency, µM (titrated, usually from 102 µM), for inactives: top-dose activity, negative = inhibition, usual class: inhibitors. actives 8.8% (n = 350,000). AID 504332, 2011; further: potency means the concentration at half of the fitted maximal effect; on the % scale 0 is the no-effect control and ±100 the full control effect; nearly all actives have a fitted effect of over 75% in size
Target sequence (Q96KQ7 913-1193 limits assumed): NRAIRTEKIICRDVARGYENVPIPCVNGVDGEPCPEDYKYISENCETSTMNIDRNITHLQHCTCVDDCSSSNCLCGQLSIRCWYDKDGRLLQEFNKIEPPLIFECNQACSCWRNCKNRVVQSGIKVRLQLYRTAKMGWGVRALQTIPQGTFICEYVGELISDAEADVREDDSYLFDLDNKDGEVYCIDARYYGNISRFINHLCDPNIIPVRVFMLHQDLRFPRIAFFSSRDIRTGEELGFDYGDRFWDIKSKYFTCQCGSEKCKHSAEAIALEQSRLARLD
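G9a (20 nM) preincubated 15 min RT with compounds, then 500 nM biotinylated H3K9 peptide and 20 uM SAM added; 2 h RT reaction. Monomethyl-H3K9 product detected by AlphaScreen with anti-H3K9me1 antibody, streptavidin donor and anti-rabbit IgG acceptor beads.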
HP1b chromo inh = HTS for Inhibitors of HP1-beta Chromodomain Interactions with Methylated Histone Tails; Chromobox protein homolog 1 (Homo sapiens), P83916; AlphaScreen HP1-beta / biotin-H3K9me3 peptide binding; Potency, µM (series often up to 114 µM), for the others: top-dose activity change, negative = inhibition, actives largely listed as inhibitors; actives 0.56% (n = 390,000); AID 540317, 2011; further: potency means the concentration at half of the fitted maximal effect; nearly all actives have a fitted effect of over 70% in size
Target sequence (P83916 whole entry, looked up): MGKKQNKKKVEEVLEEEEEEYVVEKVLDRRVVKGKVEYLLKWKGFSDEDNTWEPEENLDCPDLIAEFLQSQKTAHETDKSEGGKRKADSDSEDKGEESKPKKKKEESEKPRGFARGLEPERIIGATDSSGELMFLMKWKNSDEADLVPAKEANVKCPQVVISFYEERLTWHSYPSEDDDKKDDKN
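AlphaScreen: HP1-beta (50 nM) preformed 30 min with biotin-H3(1-18)K9me3 peptide (50 nM) in PBS pH 7.4, 0.01% Tween-20. Compound added for 30 min at RT, then streptavidin donor/nickel chelate acceptor beads (10 ug/mL) for 30 min.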
Starred values were filed as active, the others as inactive; ? = inconclusive; nt = no result given; [ ] = another dose, or the depositor's remark. Unless noted, the call rests on the fitted dose curve; in most records, active means well fitted inhibition curve with a large enough effect; inconclusive means small, poorly fitted or top-dose-only effect; inactive means no such curve, though single readings can be large or run the other way.

SMILES | BAZ2B block | L3MBTL1 inh | PI5P4K alpha inh | JMJD2A Tudor | G9a block | HP1b chromo inh
COc1ccc(N2CCN(CCNS(=O)(=O)c3cccc4nsnc34)CC2)cc1 | -39% | -10% | 4 | -18%[11.4 µM] | ? | -30%
O=C1C2=C(CCCC2)C(=O)N1c1cccc(OCCBr)c1 | -6% | 9% | 1 | 6%[57.1 µM] | 40µM* | 45%
COc1cc(-c2cc(OC)c3c(C)oc(C)c3c(=O)c2)ccc1OC(=O)c1cccc(C)c1 | -34% | nt | nt | -26% | ? | 22%
CCN(CC)S(=O)(=O)c1ccc(NC2c3ncccc3C(=O)N2Cc2ccccc2)cc1 (stereo not drawn) | ? | -14% | nt | 28µM* | nt | -5%
Cc1ccc(C)c(N2N=C(C(=O)Nc3ccccc3N3CCCC3)CCC2=O)c1 | 35µM* | nt | 8 | 45µM* | 50µM* | 50µM*
CCCC1(C(=O)OCC)NC(c2ccc(N(C)C)cc2)C2C(=O)N(c3ccccc3)C(=O)C21 (stereo not drawn) | -38% | -14% | 8 | ? | 8.9µM* | 4%
CN1CCc2cc(O)c(O)cc2C(c2ccccc2)C1 (stereo not drawn) | -22% | 2% | -1 | -24% | 11µM* | -5%
CCOc1cc(-c2nc(-c3ccc(-c4ccc(OC)cc4)nc3OC)no2)cc(OCC)c1OCC | 1% | nt | nt | 8% | 5%[59 µM] | 35%
CCN1CCN(c2ncnc3c2sc(=S)n3-c2ccccc2)CC1 | 3% | 4% | -1 | -20% | 50µM* | 34%
Cc1ccc(C)c(NC(=S)N(C)CCc2ccccn2)c1 | -4% | -7% | 15 | ? | -16%[59 µM] | 36%
O=C(Nc1ccc2oc(-c3cccnc3)nc2c1)c1ccc(Br)o1 | -8% | nt | 3 | -13% | 20µM* | 12%
Cc1ccc(OCC(=O)N/N=C/C=C/c2ccco2)cc1C | ? | -9% | ? | -34% | 40µM* | -19%
COc1cc(NC(=O)CC(c2cccs2)N2Cc3ccccc3C2=O)cc(OC)c1OC (stereo not drawn) | -21% | nt | nt | 8% | -30%[59 µM] | 27%
COc1ccc(C(=O)Oc2ccc(C(=S)N3CCOCC3)cc2)cc1 | -35% | 2% | -17 | ? | nt | ?
CCn1c(-c2ccc(F)cc2)n[nH]c1=S | 10% | nt | -2 | 5µM* | ? | 25%
COc1ccc(NC(=O)C2CCCN(S(=O)(=O)c3cccnc3)C2)cc1OC (stereo not drawn) | -9% | 11% | -2 | -15% | -117%[12.7 µM] | 22%
CCOc1ccc(-c2cc3nc(C4CCN(C(=O)OC(C)(C)C)CC4)c(C(=O)Nc4ccc(C)c(F)c4)cn3n2)cc1 | -10% | nt | nt | -4% | 11%[59 µM] | 45%
COc1ccc(OC)c(CN2CCN(C(=O)c3ccc(C)c(S(=O)(=O)Nc4ccccc4OC)c3)CC2)c1 | nt | nt | 1 | ? | nt | 6%
CN(CCO)CCOCCOc1cccc2ccccc12 | nt | -2% | 2 | 10µM* | ? | ?
Cc1cc(C)n(C(C)CC(=O)NCc2ccc(N(C)C)cc2)n1 (stereo not drawn) | -9% | nt | nt | -29% | ? | 14%
Cc1nc(SCC(=O)Nc2cccc(Cl)c2)n[nH]1 | 2% | nt | -1 | 2% | 0%[12.7 µM] | 28%
C/C(=N\NC(=O)c1nnn(-c2nonc2N)c1CN1CCCCC1)c1ccccc1O | 45µM* | nt | 1 | ? | 11% | 21%
COC(=O)Cn1c2[n+](c3ccccc31)CC(O)CS2 (stereo not drawn) | -1% | -4% | -3 | -4% | -28%[59 µM] | 42%
Nc1sc(-c2ccccc2)cc1-c1n[nH]c(=S)n1C1CCCCC1 | -4% | -4% | -5 | -16% | 4%[59 µM] | 35%
Cn1c2ccc(F)cc2c2nnc(SCCN3CCOCC3)nc21 | -1% | nt | -8 | 0% | 50µM* | 52%
SMILES | BAZ2B block | L3MBTL1 inh | PI5P4K alpha inh | JMJD2A Tudor | G9a block | HP1b chromo inh
Cc1nc(C)c(CCNC(=O)c2cccc(Cl)c2)s1 | 10% | 9% | -9 | 2% | 79µM* | 18%
Cc1cccnc1NC(=O)c1ccc2c(c1)OCCO2 | 13% | 1% | -11 | -9% | 0% | 24%
CCNC(=O)C1CCCN1S(=O)(=O)c1ccc(OC)cc1 (stereo not drawn) | 8% | nt | nt | -6% | 8.9µM* | 7%
Cc1ccc(C)c(OCC(=O)Nc2ccccc2N2CCCC2)c1 | ? | nt | 11 | ? | 40µM* | 12%
CN(c1ccccc1)S(=O)(=O)c1nnc(NC(=O)COc2ccccc2)s1 | -25% | nt | -30 | -26% | ? | 50%
c1ccc(COc2ccc(OCCCCN3CCCCC3)cc2)cc1 | 40µM* | nt | 4 | 7.1µM* | 8.9µM* | -38%
CCCCNC(=O)CC1Nc2ccccc2NC1=O (stereo not drawn) | 8% | 2% | -7 | -24% | -32% | 30%
O=[N+]([O-])/C(C(Cl)=C(Cl)Cl)=C(\Nc1ccc(F)cc1)n1cncn1 | 28µM* | nt | nt | nt | 8.9µM* | nt
COc1ccc(Cc2cc(NCc3ccccc3)c3ncn(C(C)C)c3c2)cc1 | nt | ? | -2 | 40µM* | nt | -36%
O=C(O)COc1ccc(/C=C/C(=O)c2ccc(C3CCCCC3)cc2)cc1 | -16% | nt | 5 | -34% | 22µM* | -2%
O=C(NCCc1ccccc1Cl)c1sc2ncccc2c1-n1cccc1 | 2% | nt | nt | ? | -33%[59 µM] | 27%[57 µM]
CCOCCCNC(=O)C1CCN(c2nc3ccc(Cl)cc3[nH]2)CC1 | 5% | nt | nt | 6% | -24%[59 µM] | 31%[57 µM]
COc1cc(C(C)=O)ccc1OCCCN1CCC(Cc2ccccc2)CC1 | 56µM* | nt | 2 | ? | 35µM* | ?
CCOC(=O)C(N)CSC1CC(=O)N(c2ccc(OCC)cc2)C1=O (stereo not drawn) | 0% | -8% | -6 | -10% | ? | 48%
O=C1c2nccnc2C(=O)N1c1ccc(C(F)(F)F)cc1 | -39% | 2% | 1 | -14% | 50µM* | 25%
N#Cc1sc2nc(-c3ccccc3)cc(-c3ccco3)c2c1N | ? | ? | -100* | 56µM* | 8.9µM* | -19%
C[C@H](CCC(=O)O)[C@H]1CC[C@@H]2[C@H]3CC[C@H]4C[C@@H](O)CC[C@@]4(C)[C@H]3CC[C@]21C | nt | nt | nt | nt | 17%[21.5 µM] | nt
Cc1c(C)n(Cc2ccccc2)c2ccc(C(=O)OCCCN(C)C)cc12 | -12% | -20% | 1 | 40µM* | 9% | ?

Screens deposited in PubChem BioAssay by National Center for Advancing Translational Sciences (NCATS).
